# According to the supplement of paper PMC6992640:
# How the values were obtained:
# HCI01 = cells of a triple-negative basal-like breast cancer xenograft; experiment: cell viability of combination (% of vehicle); higher = less cytotoxic; conditions: 1 µM; 72 h; partner dose: 10 nM
# Description: (§1)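 PDX cells were treated for 72 h with each drug at 1 µM plus afatinib (10 nM; 1 µM for WHIM30). Luciferase viability is expressed as percent of vehicle.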
# WHIM2 = cells of a triple-negative basal-like breast cancer xenograft; experiment: as above; conditions: 1 µM; 72 h; partner dose: 10 nM
# Description: as §1
SMILES,cell viability of combination (HCI01),cell viability of combination (WHIM2)
CC(C)(C)c1ccc(C(=O)CCCN2CCC(OC(c3ccccc3)c3ccccc3)CC2)cc1 [Ebastine] + CN(C)C/C=C/C(=O)Nc1cc2c(Nc3ccc(F)c(Cl)c3)ncnc2cc1O[C@H]1CCOC1 [Afatinib],48.2,50.3
COC(=O)C1=C(C)NC(C)=C(C(=O)OC2CCCN(Cc3ccccc3)C2)C1c1cccc([N+](=O)[O-])c1.Cl (stereo unspecified) [Benidipine HCl] + CN(C)C/C=C/C(=O)Nc1cc2c(Nc3ccc(F)c(Cl)c3)ncnc2cc1O[C@H]1CCOC1 [Afatinib],53.4,51.4
CCOC(=O)C1=C(COCCN)NC(C)=C(C(=O)OC)C1c1ccccc1Cl.O=S(=O)(O)c1ccccc1 (stereo unspecified) [Amlodipine Besylate] + CN(C)C/C=C/C(=O)Nc1cc2c(Nc3ccc(F)c(Cl)c3)ncnc2cc1O[C@H]1CCOC1 [Afatinib],59.5,51.7
CNC1CCC(c2ccc(Cl)c(Cl)c2)c2ccccc21.Cl (stereo unspecified) [Sertraline HCl] + CN(C)C/C=C/C(=O)Nc1cc2c(Nc3ccc(F)c(Cl)c3)ncnc2cc1O[C@H]1CCOC1 [Afatinib],53.4,49.2
CN1CCCC1CCOC(C)(c1ccccc1)c1ccc(Cl)cc1.O=C(O)C=CC(=O)O (stereo unspecified) [Clemastine Fumarate] + CN(C)C/C=C/C(=O)Nc1cc2c(Nc3ccc(F)c(Cl)c3)ncnc2cc1O[C@H]1CCOC1 [Afatinib],54.6,54
CN1CCN(CCCN2c3ccccc3Sc3ccc(C(F)(F)F)cc32)CC1.Cl.Cl [Trifluoperazine 2HCl] + CN(C)C/C=C/C(=O)Nc1cc2c(Nc3ccc(F)c(Cl)c3)ncnc2cc1O[C@H]1CCOC1 [Afatinib],56.1,44
COc1ccc2cc1Oc1ccc(cc1)CC1c3c(cc4c(c3Oc3cc5c(cc3OC)CCN(C)C5C2)OCO4)CCN1C (stereo unspecified) [Cepharanthine] + CN(C)C/C=C/C(=O)Nc1cc2c(Nc3ccc(F)c(Cl)c3)ncnc2cc1O[C@H]1CCOC1 [Afatinib],48.5,38.1
CC1(C)Cc2c(-c3ccccc3)c(-c3ccc(Cl)cc3)c(CC(=O)O)n2C1 [Licofelone] + CN(C)C/C=C/C(=O)Nc1cc2c(Nc3ccc(F)c(Cl)c3)ncnc2cc1O[C@H]1CCOC1 [Afatinib],66.1,46.8
CC(CCC(=O)O)C1CCC2C3CCC4CC(O)CCC4(C)C3CCC12C (stereo unspecified) [Lithocholic Acid] + CN(C)C/C=C/C(=O)Nc1cc2c(Nc3ccc(F)c(Cl)c3)ncnc2cc1O[C@H]1CCOC1 [Afatinib],45.1,40.5
COC1=C(OC)C(=O)C(CCCCCCCCCCO)=C(C)C1=O [Idebenone] + CN(C)C/C=C/C(=O)Nc1cc2c(Nc3ccc(F)c(Cl)c3)ncnc2cc1O[C@H]1CCOC1 [Afatinib],58.8,50.1
CN(C(=O)CN(CCO)CC(=O)N(C)C(C)(C)Cc1ccccc1)C(C)(C)Cc1ccccc1 [Oxethazaine] + CN(C)C/C=C/C(=O)Nc1cc2c(Nc3ccc(F)c(Cl)c3)ncnc2cc1O[C@H]1CCOC1 [Afatinib],49.1,41.4
COCCn1c2c([n+](Cc3cnccn3)c1C)C(=O)c1ccccc1C2=O.[Br-] + CN(C)C/C=C/C(=O)Nc1cc2c(Nc3ccc(F)c(Cl)c3)ncnc2cc1O[C@H]1CCOC1 [Afatinib],18.3,11.8
COc1cccc2c1C(=O)c1c(O)c3c(c(O)c1C2=O)CC(O)(C(=O)CO)CC3OC1CC(N)C(O)C(C)O1.Cl (stereo unspecified) [Doxorubicin (Adriamycin) HCl] + CN(C)C/C=C/C(=O)Nc1cc2c(Nc3ccc(F)c(Cl)c3)ncnc2cc1O[C@H]1CCOC1 [Afatinib],49.5,13.6
C#Cc1cccc(Nc2ncnc3cc(OCCOC)c(OCCOC)cc23)c1.Cl [Erlotinib Hydrochloride] + CN(C)C/C=C/C(=O)Nc1cc2c(Nc3ccc(F)c(Cl)c3)ncnc2cc1O[C@H]1CCOC1 [Afatinib],47.7,37.5
COc1cc2c(Nc3ccc(Br)cc3F)ncnc2cc1OCC1CCN(C)CC1 [Vandetanib (ZD6474)] + CN(C)C/C=C/C(=O)Nc1cc2c(Nc3ccc(F)c(Cl)c3)ncnc2cc1O[C@H]1CCOC1 [Afatinib],47.3,24.4
CNCCC(Oc1ccc(C(F)(F)F)cc1)c1ccccc1.Cl (stereo unspecified) [Fluoxetine HCl] + CN(C)C/C=C/C(=O)Nc1cc2c(Nc3ccc(F)c(Cl)c3)ncnc2cc1O[C@H]1CCOC1 [Afatinib],46.4,43.8
COc1cc(Nc2c(C#N)cnc3cc(OCCCN4CCN(C)CC4)c(OC)cc23)c(Cl)cc1Cl [Bosutinib (SKI-606)] + CN(C)C/C=C/C(=O)Nc1cc2c(Nc3ccc(F)c(Cl)c3)ncnc2cc1O[C@H]1CCOC1 [Afatinib],40.3,38
CCOC(=O)c1c(CSc2ccccc2)n(C)c2cc(Br)c(O)c(CN(C)C)c12.Cl [Arbidol HCl] + CN(C)C/C=C/C(=O)Nc1cc2c(Nc3ccc(F)c(Cl)c3)ncnc2cc1O[C@H]1CCOC1 [Afatinib],55.3,45.2
Nc1ccn(C2OC(CO)C(O)C2O)c(=O)n1 (stereo unspecified) [Cytarabine] + CN(C)C/C=C/C(=O)Nc1cc2c(Nc3ccc(F)c(Cl)c3)ncnc2cc1O[C@H]1CCOC1 [Afatinib],44.3,38.3
CC1CC(=O)NN=C1c1ccc(NN=C(C#N)C#N)cc1 (stereo unspecified) [Levosimendan] + CN(C)C/C=C/C(=O)Nc1cc2c(Nc3ccc(F)c(Cl)c3)ncnc2cc1O[C@H]1CCOC1 [Afatinib],52.7,51.2
CO[C@H]1C[C@@H]2CC[C@@H](C)[C@@](O)(O2)C(=O)C(=O)N2CCCC[C@H]2C(=O)O[C@H]([C@H](C)C[C@@H]2CC[C@@H](OC(=O)C(C)(CO)CO)[C@H](OC)C2)CC(=O)[C@H](C)/C=C(\C)[C@@H](O)[C@@H](OC)C(=O)[C@H](C)C[C@H](C)/C=C/C=C/C=C/1C [Temsirolimus] + CN(C)C/C=C/C(=O)Nc1cc2c(Nc3ccc(F)c(Cl)c3)ncnc2cc1O[C@H]1CCOC1 [Afatinib],45.9,44
CNCCC(Oc1cccc2ccccc12)c1cccs1.Cl (stereo unspecified) [Duloxetine HCl] + CN(C)C/C=C/C(=O)Nc1cc2c(Nc3ccc(F)c(Cl)c3)ncnc2cc1O[C@H]1CCOC1 [Afatinib],45.3,41.1
COc1cccc2c1C(=O)c1c(O)c3c(c(O)c1C2=O)C[C@@](O)(C(C)=O)C[C@@H]3O[C@H]1C[C@H](N)[C@H](O)[C@H](C)O1.Cl [Daunorubicin HCl] + CN(C)C/C=C/C(=O)Nc1cc2c(Nc3ccc(F)c(Cl)c3)ncnc2cc1O[C@H]1CCOC1 [Afatinib],70.7,9.65
CC[C@@]1(O)C(=O)OCc2c1cc1n(c2=O)Cc2cc3c(CN(C)C)c(O)ccc3nc2-1 [Topotecan] + CN(C)C/C=C/C(=O)Nc1cc2c(Nc3ccc(F)c(Cl)c3)ncnc2cc1O[C@H]1CCOC1 [Afatinib],40.1,31.4
Cc1c(Cl)cccc1Nc1ccccc1C(=O)O [Tolfenamic Acid] + CN(C)C/C=C/C(=O)Nc1cc2c(Nc3ccc(F)c(Cl)c3)ncnc2cc1O[C@H]1CCOC1 [Afatinib],57.3,51
CCc1c(Cl)c(O)c(Cl)c(O)c1C(=O)OC1C(C)OC(OCC2=CC=CCC(O)C(C)=CC(CC)C(OC3OC(C)(C)C(OC(=O)C(C)C)C(O)C3O)C(C)=CC(C)=CCC(C(C)O)OC2=O)C(OC)C1O (stereo unspecified) [Fidaxomicin] + CN(C)C/C=C/C(=O)Nc1cc2c(Nc3ccc(F)c(Cl)c3)ncnc2cc1O[C@H]1CCOC1 [Afatinib],56.2,51.9
CCN(CC)CCNC(=O)c1c(C)[nH]c(C=C2C(=O)Nc3ccc(F)cc32)c1C.O=C(O)CC(O)C(=O)O [Sunitinib malate] + CN(C)C/C=C/C(=O)Nc1cc2c(Nc3ccc(F)c(Cl)c3)ncnc2cc1O[C@H]1CCOC1 [Afatinib],42,44.2
CC(C)c1nc(N(C)S(C)(=O)=O)nc(-c2ccc(F)cc2)c1C=CC(O)CC(O)CC(=O)[O-].CC(C)c1nc(N(C)S(C)(=O)=O)nc(-c2ccc(F)cc2)c1C=CC(O)CC(O)CC(=O)[O-].[Ca+2] (stereo unspecified) [Rosuvastatin Calcium] + CN(C)C/C=C/C(=O)Nc1cc2c(Nc3ccc(F)c(Cl)c3)ncnc2cc1O[C@H]1CCOC1 [Afatinib],51.4,44.2
